From PubChem BioAssay (Tox21)
Results filed as inconclusive are left out. The source made the active and inactive calls. Unless noted, the call rests on the fitted dose curve; in most records, active means well fitted curve in the direction sought with a large enough effect in the repeat runs; inconclusive means weak or mixed curves; inactive means flat fitted curve, though single readings scatter.

What was measured:
[1] = qHTS assay to test for compound auto fluorescence at 535 nm (green) in HEK293 cells (AID 720680)
[2] = qHTS assay to test for compound auto fluorescence at 460 nm (blue) in HEK293 cell free culture (AID 720681)
Procedure, shortened: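 Compounds were added to cell-free DMEM with 10% FBS and fluorescence read directly. The blue channel used 405 nm excitation and 460 nm emission, with triamterene as the reference fluorophore.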

[3] = qHTS assay to test for compound auto fluorescence at 535 nm (green) in HEK293 cell free culture (AID 720682)
Procedure, shortened: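 Each library compound, or DMSO control, is added by pintool to medium alone, comprising DMEM and 10% FBS. Emission at 535 nm following 485 nm excitation is quantified against fluorescein.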

[4] = qHTS assay to test for compound auto fluorescence at 590 nm (red) in HEK293 cell free culture (AID 720683)
Procedure, shortened: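 Cell-free wells of DMEM with 10% FBS received compound, and intrinsic fluorescence was read at excitation/emission 540/590 nm. Values expressed as equivalence to Rose Bengal sodium.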

[5] = qHTS assay to test for compound auto fluorescence at 590 nm (red) in HepG2 cell free culture (AID 720684)
Procedure, shortened: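 Compounds are added to culture medium (MEM, 10% FBS) lacking cells, then fluorescence is read at excitation 540 nm, emission 590 nm, with Rose Bengal sodium as the equivalency standard.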

[6] = qHTS assay to test for compound auto fluorescence at 460 nm (blue) in HepG2 cell free culture (AID 720685)
Procedure, shortened: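 Compound (23 nL) or DMSO pinned into cell-free MEM with 10% FBS; blue fluorescence read at 405/460 nm excitation/emission, expressed as auto-fluorescence equivalency to triamterene.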

[7] = qHTS assay to test for compound auto fluorescence at 535 nm (green) in HepG2 cell free culture (AID 720686)
[8] = qHTS assay to test for compound auto fluorescence at 460 nm (blue) in HepG2 cells (AID 720687)
Procedure, shortened: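 HepG2 cells in MEM with 10% FBS, attached overnight at 37 C, were exposed to compound or DMSO for 1 hr at 37 C, 5% CO2. Blue fluorescence was read at 405/460 nm, with triamterene as reference fluorophore.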

[9] = target: Glucocorticoid receptor (Homo sapiens) (UniProt P04150); test: qHTS assay to identify small molecule agonists of the glucocorticoid receptor (GR) signaling pathway (AID 720691; active means well fitted activation curve with a large enough effect in the signal ratio in the repeat runs, not every such curve was filed as active; the % refers to the signal ratio)
Procedure, shortened: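 GR-bla HeLa cells (beta-lactamase reporter under glucocorticoid response element) were plated 4 h at 37 C/5% CO2, given compounds in DMSO, and incubated 18 h at 37 C. LiveBLAzer B/G FRET substrate was added for 2 h at room temperature, then fluorescence intensity read.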

[10] = target: Glucocorticoid receptor (Homo sapiens) (UniProt P04150); test: qHTS assay to identify small molecule antagonists of the glucocorticoid receptor (GR) signaling pathway (AID 720692; active means well fitted inhibition curve with a large enough effect in the signal ratio in the repeat runs, not every such curve was filed as active; the % refers to the signal ratio)
Procedure, shortened: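 GR-bla HeLa cells (beta-lactamase reporter under glucocorticoid response element) were pre-plated 4 h at 37 C, treated with compounds plus 5 nM dexamethasone (final) for 18 h, then read by LiveBLAzer B/G FRET fluorescence after 2 h.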

Measured: Potency

Sequence of Glucocorticoid receptor (Homo sapiens) (P04150 whole entry, looked up): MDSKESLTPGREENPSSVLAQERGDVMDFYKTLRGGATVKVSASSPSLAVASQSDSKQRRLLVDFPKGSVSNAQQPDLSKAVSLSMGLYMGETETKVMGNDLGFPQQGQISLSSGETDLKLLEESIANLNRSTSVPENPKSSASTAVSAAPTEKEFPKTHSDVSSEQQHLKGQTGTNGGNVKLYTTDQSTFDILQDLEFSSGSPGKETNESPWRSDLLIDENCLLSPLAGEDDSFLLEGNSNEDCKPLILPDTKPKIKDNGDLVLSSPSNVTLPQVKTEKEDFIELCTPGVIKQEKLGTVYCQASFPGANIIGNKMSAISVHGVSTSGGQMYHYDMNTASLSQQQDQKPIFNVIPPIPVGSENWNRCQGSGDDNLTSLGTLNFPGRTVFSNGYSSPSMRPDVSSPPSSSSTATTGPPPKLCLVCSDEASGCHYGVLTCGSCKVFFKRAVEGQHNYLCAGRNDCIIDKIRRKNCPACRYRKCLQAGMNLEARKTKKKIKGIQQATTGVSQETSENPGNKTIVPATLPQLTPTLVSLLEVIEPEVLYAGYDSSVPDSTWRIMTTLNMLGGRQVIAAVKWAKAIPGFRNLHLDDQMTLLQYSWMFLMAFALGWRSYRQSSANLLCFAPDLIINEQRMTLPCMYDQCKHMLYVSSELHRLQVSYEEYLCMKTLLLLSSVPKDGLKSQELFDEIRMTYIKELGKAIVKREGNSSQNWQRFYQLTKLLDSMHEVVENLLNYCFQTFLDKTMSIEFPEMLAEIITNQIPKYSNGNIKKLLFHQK

CC(=O)OC(C(=O)c1ccccc1)c1ccccc1 (stereo not given)
not listed: [10]
inactive: all other assays above

CC(C)=CC(C)(C)C
not listed: [10]
inactive: all other assays above

C1=CCC(c2ccccc2)CC1 (stereo not given)
not listed: [10]
inactive: all other assays above

CC(C)(C)c1ccc(C=O)cc1
not listed: [10]
inactive: all other assays above

SCCSCCS
not listed: [10]
inactive: all other assays above

COC(OC)C(C)c1ccccc1 (stereo not given)
inactive: all assays above

CCC(C)N (stereo not given)
not listed: [10]
inactive: all other assays above

COc1cc2c(Nc3ccc(Br)cc3F)ncnc2cc1OCC1CCN(C)CC1
not listed: [10]
inactive: all other assays above

CCCCCC(=O)OCC
not listed: [10]
inactive: all other assays above

Cc1cc(O)c2c(c1)C(=O)c1cccc(O)c1C2=O
not listed: [10]
inactive: all other assays above

CO/N=C(/C(=O)N[C@@H]1C(=O)N2C(C(=O)O)=C(Cn3nnc(C)n3)CS[C@H]12)c1csc(N)n1
inactive: all assays above

Cc1ccc(S(=O)(=O)NC(=O)NC2CCCCCCC2)cc1
not listed: [10]
inactive: all other assays above
